This test relates to MDA-MB-468 breast. Description: NCI-60 one-dose screen, 48 h (100 = growth as untreated, 0 = no growth, -100 = all killed). The settings on record: 10 µM unless noted.

The panel holds about 83,000 compounds, 20% with a hit somewhere; the sample as a whole holds those more often.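 Treatment: one concentration, 48 hours, 96-well format. Scoring: percent growth, with anything below 10 considered active.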 Unmarked numbers belong to inactive results. The source made the active and inactive calls.

On to `CN(C)S(=O)(=O)c1ccc(-c2nc(C(Cl)Cl)nc3cc(-c4ccccc4)nn23)cc1`, for which the growth is 60.7%.

Consider `C=CCn1c(SCC(=O)c2ccccc2)nnc1-c1c[nH]c2ccccc12`, for which the growth was 87.7%.

For `N#Cc1ccc(-c2ccc(COc3ccc(CC4SC(=O)NC4=O)cc3)cc2)cc1` (centres undefined), the growth was 5.4% (active).

On to `Clc1ccc(-c2cn3cc(Cc4ccc(Cl)c(Cl)c4)sc3n2)cc1`, for which the growth is 80.5%.

For `c1cc2ccc1CNCCN1CCNCc3ccc(cc3)Oc3ccc(cc3)CNCCN(CCNCc3ccc(cc3)O2)CCNCc2ccc(cc2)Oc2ccc(cc2)CNCC1`, the growth is -77.6% (active).

As to `CC(=C(c1ccc(OCCN2CCCCC2)cc1)c1ccc(OCCN2CCCCC2)cc1)c1ccc(Cl)cc1`, the growth is -79.6% (active).

For `CCCCCCN(CCCCCC)CC(O)c1cccc2ccc(Cl)cc12` (centres undefined), the growth is 87.6%.

As for `CSc1ccc(/C(=N/N=C(N)N)c2ccc(F)cc2)cc1`, the growth was -34.6% (active).

With `O=NN(CCCl)C(=O)NCc1ccc(-c2ccc(CNC(=O)N(CCCl)N=O)cc2)cc1`, the growth is 101%.

Regarding `Nc1ccc(C2=CC(c3ccc(Cl)cc3)N3C=CSC3=N2)cc1` (centres undefined), the growth was -77.1% (active).

For the compound `C=C(C)c1ccc(/C=N/NC(N)=S)cc1`, the growth is 70.6%.

In the case of `OC(c1ccccc1)c1ccccn1` (centres undefined), the growth was 103%.

Consider `O=C1OC(c2ccc(F)cc2)CC1CN1CCOCC1` (centres undefined), for which the growth is 95.8%.

Consider `Cc1cc(Cl)nc(Nc2ccccc2)n1`, for which the growth is 105%.

On to `c1ccc2cc(Cn3c(-c4ccc5ccccc5c4)[n+](Cc4ccc5ccccc5c4)c4ccccc43)ccc2c1`, for which the growth is -42.9% (active).

In the case of `O=C1c2ccccc2C(c2ccccc2)C1c1ccccc1` (centres undefined), the growth is 71.4%.

With `CCOc1nc(-c2ccccc2)cc2c(O)c(C(=O)N/N=C/c3ccc(N(C)C)cc3)[nH]c(=O)c12`, the growth is 158%.

For the compound `COc1cc(/C=C\c2cc(OC)c(OC)c(OC)c2)cc(N/C=C\C(=O)c2c[nH]c3ccccc23)c1OC`, the growth is -55.8% (active).

Take `C=C1C(=O)O[C@H]2[C@H]1CC/C(COC(=O)NCc1ccc(Cn3c(=O)sn(CCCI)c3=O)cc1)=C\CC[C@@]1(C)O[C@@H]21`: the growth is -28.8% (active).

In the case of `O=C1CC(c2ccccc2)Cc2nc3ccc(Br)cc3cc21` (centres undefined), the growth is 0.354% (active).

`COC(=O)C(O)c1ccccc1` (centres undefined): the growth was 112%.

`N#Cc1cnc2cc(OC[C@@H](O)CO)c(NC(=O)CC3CSSC3)cc2c1Nc1ccc(OCc2cccc(F)c2)c(Cl)c1`: the growth was -74.8% (active).

For `C=C(C[n+]1ccccc1)[C@@H]1CC[C@]2(C(=O)OC)CC[C@]3(C)[C@H](CC[C@@H]4[C@@]5(C)CC[C@H](O)C(C)(C)[C@@H]5CC[C@]43C)[C@@H]12`, the growth was 86.3%.

On to `c1ccc(-c2cccc(-c3ccccn3)n2)nc1`, for which the growth was -15.6% (active).

For `O=C(N/N=C/c1c(Cl)cccc1Cl)c1ccccc1Nc1ccnc(C(F)(F)F)c1`, the growth is 53.5%.

Turning to `CN(C)S(=O)(=O)n1cnc([C@@H]2[C@@H]3C(=O)OC[C@@H]3C[C@]23N=CN(Cc2ccccc2)C3=O)c1`, the growth was 97.2%.

In the case of `O=C(Nc1nc2c(s1)CCc1c-2c(Br)n(Cc2ccccc2)c1Br)c1ccccc1`, the growth is 72.8%.

On to `Nc1ccc2c(c1)C(=O)NC2=O`, for which the growth is 75.4%.

With `Cn1ccnc1C(=O)/C=C/c1ccc(CC(=O)Nc2ccc(Cl)cc2)cc1`, the growth is -15.4% (active).

For the compound `CC1(C)OC2OC3C(CN)OC(c4ccccc4)OC3C2O1` (centres undefined), the growth is 116%.

For the compound `N#Cc1c(-c2ccc(F)cc2)nc2c(C#N)c(Nc3ccccc3)nn2c1N`, the growth is 103%.

Take `Cc1cc(N2CCN(CC(=O)Nc3ccc4c(ccn4Cc4ccccc4)c3)CC2)nc(N2CCOCC2)n1`: the growth is 67%.

`Clc1nccc2c(-c3csc(-c4c[nH]c5ccc(Br)cc45)n3)c[nH]c12`: the growth is 26.9%.

With `CCn1cc(C(=O)O)c(=O)c2cc(F)c(N3CCN(S(=O)(=O)c4c(C)cc(C)cc4C)CC3)cc21`, the growth was 80.3%.

As to `N#Cc1c(-c2cccs2)cc(-c2cnccn2)nc1SCC(=O)Nc1ccc(Br)cc1`, the growth was 81.1%.

In the case of `O=C(c1ccccc1)C(Nc1ccccc1)c1ccccc1` (centres undefined), the growth was 88.7%.

With `CNc1nc2c(s1)C(c1cccc(F)c1)CC(=O)N2` (centres undefined), the growth was 98%.

Take `CCOC(=O)C1CSC(C)(C(=O)OCC)N1` (centres undefined): the growth is 105%.

On to `COc1ccc(-c2ccc(-c3ccc(C(=N)N)c(F)c3)s2)cc1`, for which the growth is -78.7% (active).

The record behind these values is PubChem BioAssay (NCI).
